From ChEMBL document CHEMBL3988442, “University of Dundee, Small-Polar-MMV Screening Library” (2021)
Out of some 85,000 compounds screened, about 440 (0.52%) showed an effect of 50% or more. What follows is part of a selection rich in strong results, with near analogues and random picks from the rest.

Assay: In vitro enzyme assay to detect hydrolysis of chlorophenol red-beta-D-[…] directly proportional to the number of Toxoplasma stably expressing beta-galactosidase
Format: functional, organism-based, Toxoplasma gondii
Design: scale not given: in the data most compounds retested in dose-response had high values

| SMILES | Percent Effect (50 µM) | Percent Effect (10 µM) |
| --- | --- | --- |
| CC(Sc1n[nH]c(-c2ccccn2)n1)C(=O)N(C)C (centres undefined) | 2.084% | – |
| COC(=O)c1cnc(F)cn1 | 53.27% | – |
| CN(C)CC(C)(C)CN1CCC(c2ccnc(-c3cccc(O)c3)c2)C1 (centres undefined) | – | 7.739% |
| CNC(=O)C1CCCN(C(=O)Cc2ccc(F)cc2)C1 (centres undefined) | -18.03% | – |
| COc1cccc(CO)n1 | -5.543% | – |
| N#Cc1cccnc1NCC1COc2ccccc2O1 (centres undefined) | -5.408% | – |
| COCCN1CCC(c2ccn[nH]2)CC1 | -6.586% | – |
| Cc1csc(CN2CCC3(CC2)COC(COc2ccccn2)C3)n1 (centres undefined) | – | -8.461% |
| Cc1ccc(Cl)cc1NC(=O)CN1CCNC(=O)C1 | 47.59% | – |
| CN(C)S(=O)(=O)N1CCCC1c1ccsc1 (centres undefined) | 2.745% | – |
| CSC(C)C(=O)Nc1ccc(Cl)c(C(=O)N(C)C)c1 (centres undefined) | 8.458% | – |
| CCOC(=O)NCCC(=O)N1CCCCCC1 | 12.12% | – |
| Cn1nccc1CCC(=O)NCC[C@@H]1CCCN1 | 2.008% | – |
| CN(CC(=O)Nc1ccsc1)C1CCS(=O)(=O)C1 (centres undefined) | -6.022% | – |
| Cc1cc(Br)cc(C(=O)NC2(C(N)=O)CC2)c1 | 10.26% | – |
| CCc1cc(=O)[nH]c(-c2ccc(NCCc3ccc(O)cc3)nc2)n1 | – | 56.82% |
| COc1ccc2[nH]cc(-c3ccnc(N4CCC(C)CC4)n3)c2c1 | – | 11.49% |
| CCN1CC2(CC1=O)CN(Cc1ccoc1)CCN(C(=O)C(C)C)C2 (centres undefined) | – | 73.92% |
| c1cc(-c2cnccn2)cc(-c2ccn(CCN3CCCCC3)n2)c1 | – | -6.783% |
| COCC1(C(=O)N2C[C@@H](N)C[C@H]2C(=O)NC(C)C)CC1 | -6.582% | – |
| NCc1cccc(CN2CCCC2)c1 | 60.68% | – |
| CCc1nc(NCCCOC)c2c(n1)c(C)nn2C | – | 6.336% |
| COc1ccc(CN)nc1 | 5.444% | – |
| CNC(=O)NC(=O)CCN1CCCCC1 | -8.963% | – |
| CC(=O)NC(C)C(=O)Nc1ccc2ccccc2c1 (centres undefined) | -30.81% | – |

| SMILES | Percent Effect (50 µM) | Percent Effect (10 µM) |
| --- | --- | --- |
| Cc1ncc(CNCCO)c2cc(C(=O)c3ccc(Br)cc3)oc12.Cl | – | 76.96% |
| CC(C)C(=O)N1CC[C@H]2N(C)CC[C@@]2(C(=O)Nc2ccccc2)CC1 | – | -18.9% |
| Cc1c[nH]nc1C1CCN(C(=O)C2CCOCC2)C1 (centres undefined) | – | 9.496% |
| Clc1ccccc1C1(c2ccnc(-c3ncccn3)n2)CCNCC1 | – | 5.922% |
| CC(C)COCC1CCNCC1 | 3.232% | – |
| CN(CC(N)=O)Cc1cccc(C#N)c1 | -4.421% | – |
| CS(=O)(=O)NCc1ccc(CN2CCCC2=O)cc1 | 69.78% | – |
| O=C(CC1CCCC1)N1C[C@H](OCc2ccncc2)[C@H]2OCCC[C@H]21.O=C(O)C(F)(F)F | – | -2.876% |
| OCCNc1nccc(-c2c[nH]nc2-c2ccncc2)n1 | – | -1.451% |
| CN(C)c1cc(CNC(=O)c2cnccn2)ccn1 | – | 21.24% |
| NCc1ccc(N2CCS(=O)(=O)CC2)cc1 | 2.889% | – |
| CN(CCOc1ccc(Cl)cc1)CCC(N)=O | -5.352% | – |
| CCCn1nc(C)cc1NC(=O)N1CCCC(C#N)C1 (centres undefined) | -0.4936% | – |
| O=C(NCCCN1CCOCC1)c1ccc(-n2ccc3ccccc32)s1 | – | 19.43% |
| c1cnc(-c2nn3c(CN4CCCCC4)nnc3s2)cn1 | – | 70.51% |
| CC(C)COCCC(=O)Nc1c(-c2ccc(F)cc2)ncn1C | – | 2.891% |
| O=C(CN1CCNCC1)NCCSc1ccc(Cl)cc1 | 4.461% | – |
| Cc1nn(C)c2c(=O)n(C)c(NCC3CCCO3)nc12 (centres undefined) | – | 10.39% |
| CCC1=NC(SCC(=O)c2ccc(OC)cc2)c2cc(CC)sc2N1 (centres undefined) | – | 50.44% |
| N#CCC1COc2ccccc2O1 (centres undefined) | -13.18% | – |
| N#CCCNC(=O)CN1CCCCCC1 | -10.45% | – |
| Cc1cccc(Cn2cc(Br)c(NS(C)(=O)=O)n2)c1 | – | 46.94% |
| CCS(=O)(=O)CCN(C)C(=O)Nc1cc(F)cc(Cl)c1 | 0.02752% | – |
| NCC(O)c1cccc2ccccc12 (centres undefined) | 36.71% | – |
| CCn1nc(C)c2nc(C(C)C)nc(NCC(C)O)c21 (centres undefined) | – | 75.76% |

| SMILES | Percent Effect (50 µM) | Percent Effect (10 µM) |
| --- | --- | --- |
| CCS(=O)(=O)N1CCOCC2(CCN(c3ccccn3)C2)C1.O=C(O)C(F)(F)F (centres undefined) | – | -1.246% |
| CCC(C(=O)Nc1ccc(C)cc1)N(C)C (centres undefined) | -1.57% | – |
| Cc1cnc(C(NC(=O)NCc2nc(C3CC3)no2)C2CC2)s1 (centres undefined) | – | 2.41% |
| C[C@H](N)c1ccc(Cl)s1 | 6.702% | – |
| Cc1cc(CN2CCOC(Cn3nc(C)cc3C)C2)on1 (centres undefined) | – | -42.92% |
| CCNc1ncc(C(=O)N2CCCCC2)s1 | 3.681% | – |
| COc1cc(NC(=O)CCN2CC(O)C2)cc(OC)c1 | -10.62% | – |
| Cc1ccsc1CN(C)C(=O)C(CN)c1ccccc1 (centres undefined) | -6.582% | – |
| CCC(C#N)NC(=O)c1cnc(OC(C)C)c(Cl)c1 (centres undefined) | 77.34% | – |
| COCC(N)c1ccccc1 (centres undefined) | 3.787% | – |
| COc1cc(Cl)ccc1CN | 12.35% | – |
| CCCS(=O)(=O)N1CCC(CC(=O)NC)CC1 | -1.732% | – |
| CN1CCN(Cc2c(-c3ccco3)[nH]c3ncccc23)CC1 | – | 84.72% |
| N[C@@H]1CC[C@@H]1NC(=O)c1scc2c1OCCO2 | -7.783% | – |
| CN1N=C(C(=O)NCCn2cccc2)CCC1=O | 4.885% | – |
| COCCOCC(=O)Nc1ccnn1-c1ccc(Cl)cc1 | – | 0.922% |
| CN1CCC(NCC(O)c2cccc(OCc3ccccc3)c2)CC1 (centres undefined) | – | 74.89% |
| Cc1nn(C)c(C)c1CNC(=O)c1cc(NC(=O)C2CC2)n(C)n1 | – | 56.77% |
| Cc1ccc(C2COCCN2)o1 (centres undefined) | 3.644% | – |
| O=C1COc2ccc(S(=O)(=O)N3CCOCC3)c3c2N1CCC3 | – | -24.36% |
| COc1ccc(CN2CCCC2)cc1Oc1ccc2c(c1)CC(CN)O2 (centres undefined) | – | -15.09% |
| NCc1ccc(CN2CCCCC2)cc1 | 0.9541% | – |
| CCCOc1cccc(NCC(=O)N2CCNC2=O)c1 | 1.752% | – |
| Cc1c(-c2nc(-c3cccc(CN4CCOCC4)c3)no2)cnn1C | – | 8.571% |
